# Gal4-VP16 FLuc – counter-screen for ROR gamma inhibitors: Gal4-VP16 reporter; Drosophila S2 Gal4-VP16 UAS-luciferase, luminescence, 20 h; Potency, µM (series often up to 53.6 µM), without a hit: at the top dose activity, negative = inhibition, usual class: inhibitors; actives 3.5% (n = 310,000); AID 2546;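 note: Gal4-VP16 expression switched on by copper sulfate through the metallothionein promoter; % is set by controls: 0 for no effect and ±100 for the full control effect; nearly all actives have a fitted effect of over 50% in size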
# MCF10A rereplic – induces DNA re-replication in MCF 10a normal breast cells; MCF 10A DNA re-replication, Hoechst nuclear intensity, 48 h; Potency, µM (highest dose often 46.1 µM), inactives show at the top dose activity, positive = re-replication, actives largely listed as activators; actives 2.9% (n = 350,000); note: % of control where 0% means no effect; nearly all actives have a fitted effect of over 50% in size
# ELG1 DNA repair – blocks ELG1-dependent DNA repair in HEK293T cells | HEK293T ELG1-luciferase reporter, luminescence, 16 h; DNA damage induced by 5-fluorouridine | actives 2.3% (n = 330,000) | Potency, µM (top dose mostly 46.1 µM), for the others: at the highest dose activity change, negative = inhibition, usual class: inhibitors; note: % is set by controls: 0 for no effect and ±100 for the full control effect; nearly all actives have a fitted effect of over 55% in size
#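 Step one: seed 2,000 cells per well. Step two: pin-transfer compound or DMSO alongside 5-fluorouridine. Step three: incubate 16 hr, 37 °C, 5% CO2. Step four: add ONE-Glo, wait 30 min, read luminescence.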
# SW480 rerep – induces DNA re-replication in SW480 colon adenocarcinoma cells | actives 1.8% (n = 340,000) | Potency, µM (top dose mostly 46.1 µM), for inactives: top-dose re-replication activation, actives largely listed as activators | SW480 DNA re-replication, Hoechst DNA content imaging, 48 h; note: % of control where 0% means no effect; nearly all actives have a fitted effect of over 55% in size
#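 Hoechst fluorescence of nuclei (405 nm excitation, 500-530 nm emission) measured by plate-scanning imager after 48 hr compound exposure at 37 C; re-replication scored as increased number of nuclei with elevated intensity.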
# RORgamma inh – inhibitors of mouse ROR gamma transcriptional activity | P51450 | Potency, µM (titrated, usually from 53.6 µM), for the others: at the top dose activity change, negative = inhibition, most hits filed as inhibitors | Drosophila S2 Gal4-RORgamma UAS-luciferase reporter, 20 h | actives 5.4% (n = 310,000); note: % is set by controls: 0 for no effect and ±100 for the full control effect; nearly all actives have a fitted effect of over 60% in size
# Target sequence (P51450 whole entry, looked up, the tested form may be a part): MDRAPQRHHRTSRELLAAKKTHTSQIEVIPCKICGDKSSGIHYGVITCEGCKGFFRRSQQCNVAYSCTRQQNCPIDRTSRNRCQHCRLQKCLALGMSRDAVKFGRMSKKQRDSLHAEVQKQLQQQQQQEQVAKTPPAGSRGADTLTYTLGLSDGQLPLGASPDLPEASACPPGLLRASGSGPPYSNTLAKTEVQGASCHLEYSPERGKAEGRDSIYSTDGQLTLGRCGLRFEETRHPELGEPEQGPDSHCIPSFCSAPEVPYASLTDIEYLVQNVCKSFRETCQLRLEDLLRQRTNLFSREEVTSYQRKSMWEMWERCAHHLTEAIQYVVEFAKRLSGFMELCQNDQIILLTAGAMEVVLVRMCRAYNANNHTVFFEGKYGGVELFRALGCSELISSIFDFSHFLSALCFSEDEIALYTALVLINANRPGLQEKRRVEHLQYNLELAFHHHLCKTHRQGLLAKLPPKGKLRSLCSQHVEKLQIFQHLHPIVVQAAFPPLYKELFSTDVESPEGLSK
#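 Stable Schneider cell line, Gal4 DNA-binding domain fused to ROR gamma, UAS-luciferase. Cmpd 1 hr RT → CuSO4 700 uM final → 20 hr RT → luciferase reagent 10 min → luminescence.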
# The depositor's hits bear a star; ? = inconclusive; . = not tested or not shown; ! = not active in a repeat; [ ] = remark or other dose. Compounds with a hit are over-represented: about 10% of the library has one in this group of screens. Calls come from the whole dose curve; as a rule, active = well fitted curve in the direction sought with a large enough effect; inconclusive = small, poorly fitted or top-dose-only effect, or another doubt; inactive = no such curve, though single readings can be large; an effect the other way counts as inactive or inconclusive. Potency is the fitted concentration of half-maximal effect.
SMILES,Gal4-VP16 FLuc,MCF10A rereplic,ELG1 DNA repair,SW480 rerep,RORgamma inh
NCCC[C@@H](CC(=O)N[C@@H]1CCNC[C@H]1C(=O)N[C@H](CC(=O)N[C@@H](CCC(=O)O)CC(=O)O)Cc1ccccc1)NC(=O)C[C@H](Cc1c[nH]c2ccccc12)NC(=O)[C@@H]1CCCC[C@H]1N,2%,.,.,.,-1%
O=c1cc(Nc2ccc3c(c2)OCCO3)[nH]c(=O)n1C1CCCCC1,2%,?,?,12µM*,7%
c1ccc2nc3c(nc2c1)c1ccccc1n3CCN1CCOCC1,-5%,18µM*,?,?,-9%
S=C(NCCN1CCOCC1)Nc1ccccc1Cl,-18%,-14%,3%,1%,-3%
Cc1ccc2cc(CN(CC3CCCO3)C(=O)NC3CCCCC3)c(=O)[nH]c2c1C (stereo unspecified),?,?,?,12%,3.2µM*
COc1cc(/C=N/N=C2/NC(=O)C(Cc3ccccc3)S2)ccc1O (stereo unspecified),?,18µM*,?,28%,14µM*
S=C(Nc1ccc(Br)cc1)NC1CCCC1,10µM*,-1%,?,-1%,6.3µM*
NC(=S)N/N=C1/CCSc2ccc3ccccc3c21,3.2µM*,?,?,-3%,0.63µM*
O=C(Cn1nc2n(c1=O)-c1ccccc1SC2)N/N=C/c1cccs1,-15%,-1%,-4%,-58%,-28%
CCOc1cc(C(=S)N2CCCC2)ccc1OC,14%,1%,-5%,-3%,24%
Clc1ccc2c(N/N=C/c3cccc(Br)c3)ccnc2c1,?,?,?,?,-117%
COc1cccc(C(=O)NCCNC(=O)c2ccccn2)c1,9%,-2%,17%,-8%,-6%
CC(=O)Nc1ccc2nc(CN3CCC(CO)(CCc4ccccc4)CC3)ccc2c1,-5%,18µM*,5%,0%,3%
O=c1[nH]nc(Br)c(=O)n1C(c1ccccc1)c1ccccc1,.,0%,.,2%,.
CN(C)C(CNC(=S)Nc1ccc(F)cc1)c1cccnc1 (stereo unspecified),2%,-1%,-12%,2%,-8%
CCCCCCCC/C=C\CCCCCCCC(=O)O,-16%,30µM*!,?,3%,3%[10 µM]
Cc1cc(Br)c(NC(=O)CCNC(=O)OCc2ccccc2)cc1C,-2%,18%,-12%,-11%,1%
Cc1ccc2oc(Nc3nc(C)cc(C)n3)nc2c1,6%,2%,?,2%,-6%
CC1CCN(c2ccccc2NC(=S)NC(=O)c2ccco2)CC1,.,18µM*,.,9%,.
COc1ccc(-c2nnn(Cc3ccccc3)n2)cc1OC,8%,-10%,13%,-1%,29%
COC(=O)C1(C(=O)OC)C[C@@H]2CON=C2[C@H]1c1ccccc1,2%,.,.,.,-4%
NC1=NC(=O)/C(=C\c2cc([N+](=O)[O-])ccc2Cl)S1,6%,-1%,8%,0.46µM*,-8%
CCOc1ccc(CN2CCN(Cc3[nH]c4ccccc4c3C)CC2CCO)cc1 (stereo unspecified),-13%,?,?,23µM*,1%
COc1ccc(NC(=S)NNC(=O)c2nnn(-c3ccccc3)c2C)cc1,0%,-66%,-3%,4.1µM*,-26%
COc1ccc2[nH]c3nc(SCc4nnc(-c5ccccc5)o4)nnc3c2c1,-23%,4%,16µM*,18%,-43%
CCOC(=O)c1c(C)cc(C)n2c1nc1ccccc12,5%,-1%,-24%,-2%,5.6µM*
CC(=O)Oc1ccc(N(C(C)=O)S(=O)(=O)c2cccs2)c2ccccc12,?,?,15µM*,?,20µM*
COc1cccc(-c2nc(N3CCN(C)CC3)c3ccccc3n2)c1,-4%,.,.,.,-15%
O=C1OCCN1CC(=O)N1CCc2c([nH]c3ccccc23)C1c1ccccn1 (stereo unspecified),-1%,-4%,-3%,-7%,21%
Nc1ccc(S(=O)(=O)Nc2nc3ccccc3o2)cc1,-3%,-6%,2%,-5%,11%[1.91 µM]

# Screens from PubChem.
